Among the test systems are SR leukemia; RPMI-8226 leukemia; OVCAR-8 ovarian; OVCAR-5 ovarian; OVCAR-4 ovarian; SK-OV-3 ovarian; IGROV1 ovarian; OVCAR-3 ovarian; HS 578T breast; NCI/ADR-RES ovarian; T-47D breast; BT-549 breast; MDA-MB-435 melanoma; SW-620 colon; MCF7 breast; HCT-116 colon; HCC-2998 colon; KM12 colon.
Common to all, as to assay: NCI-60 one-dose screen, 48 h (100 = growth as untreated, 0 = no growth, -100 = all killed)
Common to all, as to conditions: 10 µM unless noted

This is part of a sample that, as a whole, favours compounds with a hit. Of some 83,000 tested, about 20% had one in any assay.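 Cells were grown in 96-well plates and exposed to the test compound at a single concentration for 48 hours; results are reported as percent growth, with values below 10 considered active.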 Unmarked numbers belong to inactive results. Active and inactive are the calls of the source.

Turning to `COc1cc(-c2ccc[nH]2)[nH]c1/C=C1\N=C(C)C(CC(=O)OCC(C)(C)C)=C1C`, the growth is -54.2% (active) in the experiment with SR leukemia; -49.6% (active) with RPMI-8226 leukemia; -60.8% (active) with OVCAR-8 ovarian; -55.1% (active) in the experiment on OVCAR-5 ovarian; -91.5% (active) with OVCAR-4 ovarian; -57.3% (active) with SK-OV-3 ovarian. Further, the growth with IGROV1 ovarian is -43.4% (active); with OVCAR-3 ovarian it was -98% (active); in the experiment on HS 578T breast, -24.8% (active); with NCI/ADR-RES ovarian, -65.8% (active); in the experiment on T-47D breast, -58.7% (active); in the experiment with BT-549 breast, -87.7% (active). Further, the growth was -81.9% (active) in the experiment on MDA-MB-435 melanoma; -64.6% (active) in the experiment on SW-620 colon; -74.1% (active) in the experiment with MCF7 breast; -90.4% (active) with HCT-116 colon; -81.4% (active) in the experiment on HCC-2998 colon; -90% (active) with KM12 colon.
On to `CC1=C2[C@@H](CC1)[C@]1(C)O[C@@](C3CCNCC3)(C[C@H]1OC(=O)CO)[C@H]2OC(=O)/C=C/c1ccccc1`, for which the growth in the experiment on SR leukemia was 33.1%; in the experiment with RPMI-8226 leukemia, 82.3%; with OVCAR-8 ovarian, 84.3%; in the experiment on OVCAR-5 ovarian it was 99.4%; with OVCAR-4 ovarian it was 82.9%; in the experiment on SK-OV-3 ovarian it was 106%. Besides, the growth is 80.3% with IGROV1 ovarian; 93.9% in the experiment with OVCAR-3 ovarian; 58.4% with HS 578T breast; 90.3% in the experiment on NCI/ADR-RES ovarian; 62.6% with T-47D breast; 81.7% in the experiment on BT-549 breast. Also, the growth was 88.6% in the experiment on MDA-MB-435 melanoma; 93.6% in the experiment with SW-620 colon; 74.2% in the experiment on MCF7 breast; 74.5% in the experiment with HCT-116 colon; 99% with HCC-2998 colon; 97.6% in the experiment with KM12 colon.
For `c1ccc(-c2nc3ccccc3[nH]2)c(OCCCCCOc2ccccc2-c2nc3ccccc3[nH]2)c1`, the growth in the experiment with SR leukemia was 2.06% (active); with RPMI-8226 leukemia, 23.8%; with OVCAR-8 ovarian, 64.3%; with OVCAR-5 ovarian it was 92.2%; in the experiment with OVCAR-4 ovarian it was 58.9%; in the experiment with SK-OV-3 ovarian it was 169%. Moreover, the growth was 70% with IGROV1 ovarian; 59.7% with OVCAR-3 ovarian; 89% in the experiment with HS 578T breast; 63.9% in the experiment with NCI/ADR-RES ovarian; 111% in the experiment on T-47D breast; 88.5% in the experiment with BT-549 breast. The growth in the experiment with MDA-MB-435 melanoma is 63.5%; in the experiment with SW-620 colon, 18.5%; with MCF7 breast, 19.8%; with HCT-116 colon, -10.4% (active); in the experiment on HCC-2998 colon, 92.2%; with KM12 colon, 98.6%.
On to `O=C(NCCCCO)c1cncnc1Nc1ccc2c(ccn2Cc2cccc(F)c2)c1`, for which the growth with SR leukemia is 93.4%; in the experiment with RPMI-8226 leukemia it was 95.3%; in the experiment on OVCAR-8 ovarian it was 101%; in the experiment with OVCAR-5 ovarian, 86.3%; in the experiment on OVCAR-4 ovarian, 100%; in the experiment with SK-OV-3 ovarian, 89.8%. Moreover, the growth in the experiment with IGROV1 ovarian was 88.1%; in the experiment on OVCAR-3 ovarian, 98.5%; with HS 578T breast it was 94.1%; in the experiment with NCI/ADR-RES ovarian it was 91.3%; in the experiment on T-47D breast, 83.3%; in the experiment on BT-549 breast it was 88.6%. In addition, the growth is 92.1% in the experiment with MDA-MB-435 melanoma; 105% in the experiment on SW-620 colon; 96.8% with MCF7 breast; 91.5% in the experiment with HCT-116 colon; 93.4% with HCC-2998 colon; 97.4% in the experiment with KM12 colon.
Take `Cc1c(C(C)(C)O)cn2ncnc(Oc3ccc(NC(=O)Nc4ccc(Cl)c(C(F)(F)F)c4)c(F)c3)c12`: the growth in the experiment on SR leukemia was 8.9% (active); in the experiment with RPMI-8226 leukemia, 49.9%; in the experiment on OVCAR-8 ovarian it was 70.7%; with OVCAR-5 ovarian, 134%; in the experiment with OVCAR-4 ovarian it was 37.5%; with SK-OV-3 ovarian, 95.6%. For the same compound, the growth with IGROV1 ovarian was 57.3%; in the experiment with OVCAR-3 ovarian, 47.6%; with HS 578T breast it was 80.9%; in the experiment on NCI/ADR-RES ovarian it was 68%; with T-47D breast it was 40.6%; in the experiment with BT-549 breast, 72.4%. The growth with MDA-MB-435 melanoma was 58%; in the experiment on SW-620 colon, 85%; with MCF7 breast, 32.4%; in the experiment on HCT-116 colon it was 38.7%; with HCC-2998 colon, 125%; in the experiment on KM12 colon, 43.6%.
Take `COc1ccc(C/C(C)=C(\c2ccc(O)cc2)c2ccc(OCCN3CCCCC3)cc2)cc1`: the growth in the experiment on SR leukemia was 22.1%; in the experiment on RPMI-8226 leukemia it was 71.9%; in the experiment with OVCAR-8 ovarian, 90.7%; with OVCAR-5 ovarian, 83.2%; in the experiment with OVCAR-4 ovarian, 87.1%; with SK-OV-3 ovarian, 105%. Moreover, the growth in the experiment with IGROV1 ovarian was 80.6%; in the experiment on OVCAR-3 ovarian, 88.9%; in the experiment with HS 578T breast, 86.8%; in the experiment with NCI/ADR-RES ovarian it was 90.5%; in the experiment with T-47D breast it was 53.8%; with BT-549 breast, 88.3%. For the same compound, the growth was 82.1% in the experiment on MDA-MB-435 melanoma; 91.6% with SW-620 colon; 35.2% in the experiment on MCF7 breast; 46.5% in the experiment on HCT-116 colon; 80.8% with HCC-2998 colon; 91.1% with KM12 colon.
As to `CCN(CC)c1ccc(-c2cc(-c3cc(OC)c(OC)c(OC)c3)nc(N3CCC(O)CC3)c2C#N)cc1`, the growth in the experiment on SR leukemia is 12%; in the experiment on RPMI-8226 leukemia it was -11.8% (active); with OVCAR-8 ovarian, 10.6%; in the experiment on OVCAR-5 ovarian, 2.43% (active); in the experiment with OVCAR-4 ovarian it was 40.5%; in the experiment on SK-OV-3 ovarian, -5.1% (active). Besides, the growth in the experiment on IGROV1 ovarian was 2.12% (active); in the experiment with OVCAR-3 ovarian, -58.6% (active); in the experiment on HS 578T breast, -13.8% (active); with NCI/ADR-RES ovarian, 5.08% (active); in the experiment with T-47D breast it was 2.08% (active); in the experiment with BT-549 breast, -1.42% (active). Moreover, the growth in the experiment with MDA-MB-435 melanoma is -40.8% (active); in the experiment on SW-620 colon, 9.95% (active); with MCF7 breast, -33.3% (active); with HCT-116 colon, -51% (active); in the experiment on HCC-2998 colon it was -10.5% (active); in the experiment on KM12 colon, -26.8% (active).
As for `COc1ccc(-c2cn(Cc3cc4ccccc4s3)nn2)cc1OCCN1CCCCC1`, the growth in the experiment with SR leukemia was 1.37% (active); in the experiment with RPMI-8226 leukemia, 28.5%; with OVCAR-8 ovarian, 83.2%; in the experiment with OVCAR-5 ovarian it was 80.5%; with OVCAR-4 ovarian it was 68.2%; with SK-OV-3 ovarian, 93.1%. The growth in the experiment with IGROV1 ovarian was 80.8%; in the experiment with OVCAR-3 ovarian, 74.6%; in the experiment on HS 578T breast, 51.3%; in the experiment with NCI/ADR-RES ovarian, 75.4%; in the experiment on T-47D breast it was 85.1%; in the experiment with BT-549 breast it was 74.8%. Further, the growth in the experiment with MDA-MB-435 melanoma was 69.6%; with SW-620 colon, 90.9%; in the experiment with MCF7 breast, 60.6%; in the experiment with HCT-116 colon it was 75.9%; in the experiment on HCC-2998 colon, 57.4%; in the experiment on KM12 colon, 87%.
For the compound `COC(=O)c1c2c(c[n+]([O-])c1C)C(=O)C=C(NCc1ccccc1)C2=O`, the growth is -10.3% (active) with SR leukemia; -22.6% (active) in the experiment with RPMI-8226 leukemia; -60.4% (active) in the experiment on OVCAR-8 ovarian; -90% (active) in the experiment with OVCAR-5 ovarian; -98.8% (active) in the experiment with OVCAR-4 ovarian; -87.6% (active) in the experiment with SK-OV-3 ovarian. The growth in the experiment with IGROV1 ovarian is -66.9% (active); in the experiment with OVCAR-3 ovarian, -68.7% (active); with HS 578T breast, -15.5% (active); in the experiment on NCI/ADR-RES ovarian it was -12.1% (active); in the experiment with T-47D breast it was -47.7% (active); with BT-549 breast it was -87.3% (active). Besides, the growth was -86.5% (active) with MDA-MB-435 melanoma; -78.9% (active) in the experiment on SW-620 colon; -57.3% (active) in the experiment with MCF7 breast; -79.5% (active) with HCT-116 colon; -89.5% (active) in the experiment on HCC-2998 colon; -83.2% (active) in the experiment with KM12 colon.
